12-LOX inh = Primary qHTS assay for inhibitors of human arachidonate 12S-lipoxygenase (ALOX12): Round 2. Polyunsaturated fatty acid lipoxygenase ALOX12 (Homo sapiens), P18054. purified 12hLO, xylenol orange hydroperoxide absorbance. Potency, µM (top dose mostly 108 µM), for inactives: top-dose activity change, negative = inhibition, usual class: inhibitors. hit rate 1.1% among 580,000. AID 1671190, 2021
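Purified human 12hLO (150 nM final) in 25 mM Hepes, 0.01% Triton X-100, pH 7.0 was preincubated 15 min at room temperature with compound. Then 40 uM arachidonic acid was added, 30 min. Hydroperoxide was read by Fe-XO absorbance ratio 573/405 nm.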
VDR inh = Inhibitors of the vitamin D receptor (VDR): qHTS; Potency, µM, for the others: max response, negative = inhibition, actives largely listed as inhibitors; VDR-SRC2-3 peptide fluorescence polarization, 2 h; Vitamin D3 receptor (Homo sapiens), P11473; hit rate 0.93% among 400,000
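Signal is fluorescence polarization, reporting how far test compounds block the interaction of VDR with the SRC2-3 coregulator peptide after a 2 h room-temperature incubation.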
PLK1 PBD inh = qHTS for Inhibitors of PLK1-PDB (polo-like kinase 1 - polo-box domain): Primary Screen | Serine/threonine-protein kinase PLK1 (Homo sapiens), P53350 | Plk1 PBD binding of FITC phosphopeptide, fluorescence polarization | Potency, µM, inactives show max response, negative = inhibition, hits mostly inhibitors | hit rate 2.8% among 360,000 | AID 720504, 2013; note: series mostly up to about 57 µM; nearly all actives have a fitted effect of over 65% in size
Target sequence (P53350 whole entry, looked up, the tested form may be a part): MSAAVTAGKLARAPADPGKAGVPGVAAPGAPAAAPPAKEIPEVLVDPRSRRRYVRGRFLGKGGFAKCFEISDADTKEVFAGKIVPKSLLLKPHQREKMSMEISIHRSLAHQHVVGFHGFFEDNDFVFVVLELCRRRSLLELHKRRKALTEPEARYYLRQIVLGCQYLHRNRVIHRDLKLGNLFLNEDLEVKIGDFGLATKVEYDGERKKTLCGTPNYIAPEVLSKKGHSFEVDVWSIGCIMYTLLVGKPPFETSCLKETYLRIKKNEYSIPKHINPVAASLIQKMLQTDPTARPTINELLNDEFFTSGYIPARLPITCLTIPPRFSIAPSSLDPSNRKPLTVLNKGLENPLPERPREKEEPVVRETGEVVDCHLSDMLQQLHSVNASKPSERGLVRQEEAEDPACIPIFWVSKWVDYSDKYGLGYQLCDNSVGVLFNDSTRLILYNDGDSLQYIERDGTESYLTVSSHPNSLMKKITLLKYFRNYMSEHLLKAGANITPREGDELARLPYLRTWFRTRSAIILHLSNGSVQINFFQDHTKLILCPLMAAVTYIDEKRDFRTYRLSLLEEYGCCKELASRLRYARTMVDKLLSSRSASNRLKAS
KAT2A inh = qHTS Assay for Inhibitors of GCN5L2. Histone acetyltransferase KAT2A (Homo sapiens), Q92830. GCN5L2 HAT assay, ThioGlo1 CoA-SH fluorescence. Potency, µM (highest dose often 58.9 µM), without a hit: at the highest dose activity change, negative = inhibition, most hits filed as inhibitors. hit rate 0.21% among 390,000. AID 504327, 2011
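GCN5L2 (20nM final) in 50mM HEPES, 0.1mM EDTA pH 7.5, 0.01% Tween-20 was preincubated 15 min at room temperature with compound, then given ThioGlo1 (50uM), H3(1-25) peptide (75uM) and acetyl-CoA (70uM); CoA-thiol fluorescence (Ex340/Em540) was read at 0 and 20 min.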
Starred values were filed as active, the others as inactive; ? = inconclusive; · = not tested or not shown; [ ] = dose if it differs, or a comment. Hits are enriched below; roughly 3% of the tested compounds scored in any of these assays. Calls come from the whole dose curve; as a rule, active = well fitted curve in the direction sought with a large enough effect; inconclusive = small, poorly fitted or top-dose-only effect, or another doubt; inactive = no such curve, though single readings can be large; an effect the other way counts as inactive or inconclusive. % is set by controls: 0 for no effect and ±100 for the full control effect; potency is the fitted concentration of half-maximal effect.

SMILES	12-LOX inh	VDR inh	PLK1 PBD inh	KAT2A inh
Oc1[nH]c2ccccc2c1N=NC(=S)N1CCOCC1	·	-25%	?	-27%
O=C(/C=C/c1ccccc1O)c1ccccc1Cl	-43%	·	·	·
O=C(O)c1ccccc1Oc1ccc(Oc2ccccc2)cc1	11%	-27%	-7%	-1%
Cc1ccc(-n2nc(C)c3c(C(=O)NC4CCN(Cc5ccccc5)CC4)cc(C)nc32)cc1	7.1µM*	·	·	·
N#C/C(=C\c1ccc(-c2ccccc2Cl)o1)c1ccc(Cl)cc1	4%	·	·	·
CCCC(=O)NC1CCN(c2ccccc2S(=O)(=O)C(F)(F)F)CC1	-26%	·	·	·
CC(C)COc1ccc(C(=O)N2CCCCC2CCN2CCCCCC2)cc1 (stereo not drawn)	7.1µM*	·	·	·
COc1ccc(OC)c(NS(=O)(=O)c2ccc(NC(C)=O)cc2)c1	-11%	9%	-4%	-3%
CC(O)CNC(=O)C(=O)Nc1sc2c(c1C#N)CC(C)(C)OC2 (stereo not drawn)	60%	·	·	·
COC(=O)CNC(c1ccccc1)c1cc(Br)ccc1NC(=O)CCN1CCOCC1 (stereo not drawn)	40µM*	?	?	-2%
O/N=C/c1ccc(OCc2ccccc2)cc1	-19%	·	·	·
Cc1cccc(NC(=S)NCC(C)CSc2ccc(Cl)cc2)c1 (stereo not drawn)	32µM*	2%	6%	-9%
CC(=O)n1nnc2ccccc21	·	-7%	·	·
CCOc1cc(/C=C2/NC(=O)NC2=O)ccc1OCc1ccc(Cl)cc1Cl	-26%	·	·	·
O=C(C[n+]1ccc2ccccc2c1)c1cccc2ccccc12	?	-9%	24µM*	-13%
Cc1ccccc1NNC(N)=S	?	-15%	-16%	-10%
COc1ccc2nc(SCC(=O)N3CCN(c4ccc(F)cc4)CC3)c(C#N)cc2c1	?	-8%	3µM*	-4%
COC(=O)c1ccc(CN2CCCC(CCC(=O)NCc3ccc(C)o3)C2)cc1 (stereo not drawn)	0%	-1%	24µM*	-5%
CCOc1c(CN)cccc1OC	4%	·	·	·
O=C(N/N=C/c1c(Cl)nc2ccccn2c1=O)c1cccnc1	3.2µM*	-1%	-2%	-3%
COc1cc(/C=C2/C(=N)N3N=C(C)SC3=NC2=O)ccc1OS(=O)(=O)c1ccc(C)cc1	2%	-10%	21µM*	-12%
O=C(Cc1cn2ccsc2n1)N1CCCn2nc(C(O)C3CC3)cc2C1 (stereo not drawn)	45µM*	·	·	·
O=C(Cn1nnc(-c2ccc3c(c2)OCO3)n1)Nc1ccccc1C(=O)O	22µM*	0%	0%	-14%
CC(=O)c1ccccc1C(=O)N1CCCC(CNC(=O)c2ccccc2Cl)C1 (stereo not drawn)	-9%	?	27µM*	-3%
Cc1ccc2nc(CO[C@H]3CN(Cc4ccc(C(F)(F)F)cc4)C[C@H]3F)[nH]c2c1	24%[176 µM]	·	·	·
SMILES	12-LOX inh	VDR inh	PLK1 PBD inh	KAT2A inh
CO/C([O-])=N/c1c[n+](-c2ccc(Cl)cc2)no1	25µM*	3%	-11%	2%
O=C(Nc1cccnc1)c1ccc(Br)s1	-59%	-2%	-12%	-5%
COc1ccc(C(=O)N2CCC3(CC2)CC(C(C)C)=NO3)cc1	18%[176 µM]	·	·	·
Cc1ccc(C(=O)C2CC(=O)Nc3c2c(C)nn3-c2ccc(Br)cc2)s1 (stereo not drawn)	-11%	·	·	·
COc1cccc(-c2nc3cc(NC(=O)c4ccc(C)c([N+](=O)[O-])c4)ccc3o2)c1	45µM*	·	·	·
Cc1cccc2c(=O)c(-c3ccccc3)c(N)oc12	22%	·	·	·
O=c1oc2c(CN3CCCCC3)c(O)ccc2cc1-c1nc2ccccc2[nH]1	26%	4%	27µM*	-11%
Cc1noc2nc(C(C)C)cc(C(=O)NC3CCCc4c3[nH]c3ccccc43)c12 (stereo not drawn)	32µM*	·	·	·
COc1cc(/C=N/NC(=O)Cc2ccc(Br)cc2)cc(OC)c1O	0%	7%	-10%	12%
CCOC(=O)c1ccc2ncc(C(=O)OCC)c(Nc3cccc(C(C)=O)c3)c2c1	3%	·	·	·
CN(CC(=O)Nc1ccc(F)cc1)C(=O)COc1ncnc2scc(-c3ccc(Cl)cc3)c12	-4%	·	·	·
CCN1C(=O)[C@H]2[C@@H](c3ccc(OC)cc3)N[C@]3(CCCN(Cc4ccc(C(F)(F)F)cc4)C3=O)[C@H]2C1=O	32µM*	·	-4%	·
CC(C(=O)NNS(=O)(=O)c1cccc(C(F)(F)F)c1)n1nnc(N2CCOCC2)n1 (stereo not drawn)	3.5µM*	7%	-2%	0%
COc1ccc(/C=C/CN2CCN(Cc3ccccc3)CC(O)C2)cc1 (stereo not drawn)	4%	·	·	·
[O-][n+]1c2ccccc2cc2ccccc21	3%	-14%	24µM*	-6%
CNc1snc(C)c1C(=O)N(C)CCOc1ccccc1	-5%	·	·	·
Cn1c(=O)c2ccnn2c2ccc(C(=O)NCC3CCN(Cc4cccc(F)c4)CC3)cc21	-6%	·	·	·
CC(C)c1ccc(CNc2nnnn2C)cc1	0%	1%	-1%	0%
CCOCCCn1c(-c2ccc(Cl)cc2)n[nH]c1=S	?	-3%	-6%	-3%
CCn1c(C)c2c([n+]1CC)CC(C)(C)CC2=O	13µM*	-9%	-6%	-26%
Cc1ccc(NC(=O)c2ncoc2-c2ccco2)c(Cl)c1	-20%	·	·	·
O=C1C=CC2=C3c4cc(O)c(O)cc4C[C@@]3(O)COC2=C1	?	11µM*	·	·
COc1ccccc1OC(C)C(=O)Nc1ccc2c(c1)n(C)c(=O)n2C (stereo not drawn)	18%	7%	7%	-5%
Cc1ccc(-c2nc(-c3ccc(F)cc3)no2)cc1	-47%	·	·	·
O=C(NCCN1CCC(n2c(=O)[nH]c3ccccc32)CC1)c1cccc(F)c1	45µM*	·	-6%	·
SMILES	12-LOX inh	VDR inh	PLK1 PBD inh	KAT2A inh
O=C(Nc1ccccc1C(=O)NC1CCCCC1)c1ccccc1	0%	6%	3%	-7%
CC(=O)c1sc2nsc(SCCN3CCOCC3)c2c1N	?	-17%	30µM*	?
O=C1C(=O)N(CCCN2CCOCC2)C(c2ccc(Cl)cc2)/C1=C(\O)c1ccc2c(c1)OCCO2 (stereo not drawn)	-19%	?	24µM*	0%
NC(=O)c1ccc(Cn2c(C(=O)c3cc(Cl)c(N)c(Cl)c3)c3ccccc3[n+]2[O-])cc1	18µM*	-9%	-9%	-7%
C#CCSc1nccc(-c2nn(-c3ccc(C)cc3)ccc2=O)n1	?	?	27µM*	-11%
COCCC(=O)N1CCC(Oc2ccc(C(=O)N(C)C(C)c3ccon3)cc2)CC1 (stereo not drawn)	-15%	-25%	27µM*	?

From PubChem BioAssay
